Assay results published in PubChem BioAssay (Tox21).
“And” between values parts separate entries of the source, which are not always exact repeats. Identical values can stand only once. Inconclusive results are not listed. The source made the active and inactive calls. Calls come from the whole dose curve; as a rule, active = well fitted curve in the direction sought with a large enough effect in the repeat runs; inconclusive = weak or mixed curves; inactive = no such curve, though single readings can be large; an effect the other way counts as inactive or inconclusive.

Experiments:
[1] = Caspase-3/7 induction in HepG2 cells by small molecules, qHTS assay (AID 1346978); note: nearly all actives have a fitted effect of over 15% in size
In short: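 Wild-type HepG2 cells, 2,000/well, settled 5 hr at 37 C and 5% CO2, then compound-treated for 17 hr; caspase-3/7 activity read by luminescent Caspase-Glo 3/7 after 30 min at room temperature.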

[2] = Caspase-3/7 induction in CHO-K1 cells by small molecules, qHTS cell viability counter screen (AID 1346979); note: nearly all actives have a fitted effect of over 35% in size; note: potency is the fitted concentration of half-maximal effect
In short: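 Following a 5hr settling period, CHO-K1 cells at 1,500 per well received DMSO-dissolved compounds. Cell viability was quantified 16hr later by CellTiter-Fluor fluorescence, measured after 1hr with reagent at 37C.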

[3] = Caspase-3/7 induction in HepG2 cells by small molecules, qHTS cell viability counter screen (AID 1346981); note: nearly all actives have a fitted effect of over 30% in size; note: potency is the fitted concentration of half-maximal effect
In short: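 Fluorescence read-out of live-cell protease activity (CellTiter-Fluor) after 1 hr with reagent. This was measured in the same wells as the caspase-3/7 luminescence, on HepG2 cells exposed to DMSO-dissolved compounds for 16 hr at 37 C.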

[4] = target: Nuclear receptor subfamily 1 group I member 2 (Homo sapiens) (UniProt O75469); assay: Human pregnane X receptor (PXR) small molecule agonists, qHTS assay (AID 1346982); note: nearly all actives have a fitted effect of over 35% in size; note: potency is the fitted concentration of half-maximal effect
Nuclear receptor subfamily 1 group I member 2 (Homo sapiens), sequence (O75469 whole entry, looked up): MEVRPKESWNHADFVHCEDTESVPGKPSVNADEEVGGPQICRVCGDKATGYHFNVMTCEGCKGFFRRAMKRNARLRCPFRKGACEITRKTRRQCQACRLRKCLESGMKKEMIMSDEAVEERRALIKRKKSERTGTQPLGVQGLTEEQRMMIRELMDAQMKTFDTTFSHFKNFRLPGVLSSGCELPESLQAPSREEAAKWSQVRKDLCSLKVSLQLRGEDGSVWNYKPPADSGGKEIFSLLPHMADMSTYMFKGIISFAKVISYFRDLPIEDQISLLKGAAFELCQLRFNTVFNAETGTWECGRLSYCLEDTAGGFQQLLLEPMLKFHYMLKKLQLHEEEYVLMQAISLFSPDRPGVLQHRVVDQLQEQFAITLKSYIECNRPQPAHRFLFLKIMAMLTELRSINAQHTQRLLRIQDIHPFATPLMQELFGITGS
In short: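 HepG2 PXR-Luc reporter line, 5% charcoal-stripped FBS; 5 hr pre-incubation, compound (DMSO) 24 hr at 37 C/5% CO2; ONE-Glo 30 min RT; luminescence read-out.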

[5] = target: Cytochrome P450 2D6 (Homo sapiens) (UniProt P10635); assay: Cytochrome P450 Family 2 Subfamily D Member 6 (CYP2D6) small molecule antagonists: luciferase reporter qHTS assay (AID 1671196); note: nearly all actives have a fitted effect of over 50% in size; note: potency is the fitted concentration of half-maximal effect
Cytochrome P450 2D6 (Homo sapiens), sequence (P10635 whole entry, looked up): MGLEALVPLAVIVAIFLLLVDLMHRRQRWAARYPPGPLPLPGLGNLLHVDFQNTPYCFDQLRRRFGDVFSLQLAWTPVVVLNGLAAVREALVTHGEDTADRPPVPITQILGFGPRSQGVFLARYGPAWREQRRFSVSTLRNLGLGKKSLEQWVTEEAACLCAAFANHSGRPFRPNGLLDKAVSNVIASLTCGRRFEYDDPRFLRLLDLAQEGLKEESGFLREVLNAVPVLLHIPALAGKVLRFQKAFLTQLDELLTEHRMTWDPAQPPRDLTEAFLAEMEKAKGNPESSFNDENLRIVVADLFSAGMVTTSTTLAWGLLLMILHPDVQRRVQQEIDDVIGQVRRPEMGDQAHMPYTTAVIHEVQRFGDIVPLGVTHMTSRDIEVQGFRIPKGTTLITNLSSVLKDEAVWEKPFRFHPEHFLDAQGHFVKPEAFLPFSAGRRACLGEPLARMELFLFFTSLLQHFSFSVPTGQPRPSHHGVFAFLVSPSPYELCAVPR
In short: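 Luminogenic proluciferin substrate, CYP2D6 enzyme; 10 min RT preincubation with compound, NADPH regeneration system added, 1 h RT. Stop/detection reagent, 20 min RT, luminescence read (RLU). Signal proportional to CYP activity.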

[6] = target: Cytochrome P450 2C19 (Homo sapiens) (UniProt P33261); assay: Cytochrome P450 Family 2 Subfamily C Member 19 (CYP2C19) small molecule antagonists: luciferase reporter qHTS assay (AID 1671197); note: nearly all actives have a fitted effect of over 65% in size; note: potency is the fitted concentration of half-maximal effect
Cytochrome P450 2C19 (Homo sapiens), sequence (P33261 whole entry, looked up): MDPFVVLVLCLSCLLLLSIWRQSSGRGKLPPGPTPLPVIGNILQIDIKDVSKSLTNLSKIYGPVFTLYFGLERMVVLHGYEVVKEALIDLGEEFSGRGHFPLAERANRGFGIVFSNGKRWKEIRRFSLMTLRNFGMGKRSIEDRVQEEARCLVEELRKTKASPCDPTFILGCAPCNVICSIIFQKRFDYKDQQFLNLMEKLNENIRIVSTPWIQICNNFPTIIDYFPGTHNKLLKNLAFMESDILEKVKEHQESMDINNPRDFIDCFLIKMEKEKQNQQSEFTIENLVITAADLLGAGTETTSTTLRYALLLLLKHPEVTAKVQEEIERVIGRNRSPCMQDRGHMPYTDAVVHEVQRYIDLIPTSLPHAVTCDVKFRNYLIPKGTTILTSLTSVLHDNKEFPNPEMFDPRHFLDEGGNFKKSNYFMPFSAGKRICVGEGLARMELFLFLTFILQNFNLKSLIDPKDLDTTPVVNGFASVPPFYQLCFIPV
In short: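 First, compounds are pinned into enzyme-substrate mix and held 10 min at room temperature. Second, NADPH regeneration solution is added and plates incubate 1 h at 37C. Third, detection reagent is added and luminescence read after 20 min.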

[7] = target: Cytochrome P450 2C9 (Homo sapiens) (UniProt P11712); assay: Cytochrome P450 Family 2 Subfamily C Member 9 (CYP2C9) small molecule antagonists: luciferase reporter qHTS assay (AID 1671198); note: nearly all actives have a fitted effect of over 50% in size; note: potency is the fitted concentration of half-maximal effect
Cytochrome P450 2C9 (Homo sapiens), sequence (P11712 whole entry, looked up): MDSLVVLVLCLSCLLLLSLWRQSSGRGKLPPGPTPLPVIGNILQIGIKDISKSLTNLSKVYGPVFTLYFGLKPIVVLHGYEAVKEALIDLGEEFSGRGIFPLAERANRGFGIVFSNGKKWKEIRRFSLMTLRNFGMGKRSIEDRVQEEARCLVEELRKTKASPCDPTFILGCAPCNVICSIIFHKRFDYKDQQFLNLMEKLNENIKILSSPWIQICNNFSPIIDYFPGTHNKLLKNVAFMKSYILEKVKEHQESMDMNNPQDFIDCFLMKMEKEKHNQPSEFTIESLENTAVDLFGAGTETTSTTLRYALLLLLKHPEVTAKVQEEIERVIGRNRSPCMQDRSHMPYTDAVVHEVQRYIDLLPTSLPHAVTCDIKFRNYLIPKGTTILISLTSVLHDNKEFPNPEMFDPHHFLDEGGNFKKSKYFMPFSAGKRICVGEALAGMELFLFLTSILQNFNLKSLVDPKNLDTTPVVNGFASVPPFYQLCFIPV
In short: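 P450-Glo proluciferin substrate with CYP2C9 enzyme; 10 min RT preincubation, then NADPH regeneration 1 h at 37C; luciferin detection reagent 20 min RT, luminescence in relative luminescence units.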

[8] = target: Voltage-gated inwardly rectifying potassium channel KCNH2 (Homo sapiens) (UniProt Q12809); assay: Human Ether-a-go-go-Related Gene (hERG) channel small molecule antagonists: fluorescence cell-based qHTS assay (AID 1671200);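 note: hERG-expressing U2OS cells given a thallium stimulus after FluxOR II dye loading; series mostly up to about 77 µM; nearly all actives have a fitted effect of over 50% in size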
Voltage-gated inwardly rectifying potassium channel KCNH2 (Homo sapiens), sequence (Q12809 whole entry, looked up): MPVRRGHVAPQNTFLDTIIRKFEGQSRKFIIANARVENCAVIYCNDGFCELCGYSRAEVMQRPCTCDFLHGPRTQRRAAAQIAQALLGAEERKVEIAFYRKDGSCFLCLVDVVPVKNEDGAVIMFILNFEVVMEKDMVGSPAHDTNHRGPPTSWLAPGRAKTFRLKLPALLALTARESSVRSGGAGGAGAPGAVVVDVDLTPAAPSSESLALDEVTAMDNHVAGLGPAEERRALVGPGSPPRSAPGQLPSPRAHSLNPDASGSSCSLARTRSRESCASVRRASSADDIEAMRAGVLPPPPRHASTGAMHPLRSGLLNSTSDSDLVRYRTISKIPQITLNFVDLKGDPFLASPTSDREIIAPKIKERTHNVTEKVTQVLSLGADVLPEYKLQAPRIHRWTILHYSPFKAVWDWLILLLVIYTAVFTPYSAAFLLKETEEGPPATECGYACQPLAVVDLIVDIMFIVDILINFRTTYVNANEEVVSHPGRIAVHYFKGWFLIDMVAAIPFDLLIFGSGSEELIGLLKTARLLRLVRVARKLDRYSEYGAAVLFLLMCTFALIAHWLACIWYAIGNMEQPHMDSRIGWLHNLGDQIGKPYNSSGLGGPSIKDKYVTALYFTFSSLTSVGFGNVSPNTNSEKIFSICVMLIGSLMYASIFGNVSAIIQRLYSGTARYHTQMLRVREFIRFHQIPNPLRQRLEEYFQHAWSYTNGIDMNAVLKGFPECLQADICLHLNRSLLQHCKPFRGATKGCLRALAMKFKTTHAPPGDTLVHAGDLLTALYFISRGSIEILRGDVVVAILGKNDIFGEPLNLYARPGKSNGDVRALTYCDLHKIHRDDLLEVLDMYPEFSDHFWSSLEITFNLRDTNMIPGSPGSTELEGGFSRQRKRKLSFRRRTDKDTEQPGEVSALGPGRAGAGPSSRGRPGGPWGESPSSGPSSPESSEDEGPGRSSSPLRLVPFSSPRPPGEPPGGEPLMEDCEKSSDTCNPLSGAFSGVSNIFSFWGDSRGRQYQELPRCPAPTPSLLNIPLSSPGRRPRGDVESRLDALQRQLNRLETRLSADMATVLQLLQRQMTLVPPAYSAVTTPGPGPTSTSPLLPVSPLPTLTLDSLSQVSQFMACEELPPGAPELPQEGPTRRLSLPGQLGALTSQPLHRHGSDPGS
In short: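 In this thallium-flux screen, overnight-cultured U2OS cells bearing the channel are dye-loaded in darkness for an hour, rested 10 min at room temperature, and then monitored kinetically at 480/540 nm for two minutes post-stimulus.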

[9] = target: Nuclear receptor subfamily 1 group I member 2 (Homo sapiens) (UniProt O75469); assay: CYP3A4 induction through human pregnane X receptor (PXR) by small molecules, qHTS assay (AID 1346984); note: nearly all actives have a fitted effect of over 40% in size
In short: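 HepG2-derived DPX-2 line carrying PXR plus a CYP3A4-promoter luciferase reporter; cells plated 5 hr, compound-exposed 24 hr at 37C. CYP3A4 activity probed with 3uM (final) Luciferin-IPA for 3hr, then luciferase read after One-Glo.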

[10] = target: Nuclear receptor subfamily 1 group I member 2 (Homo sapiens) (UniProt O75469); assay: Human pregnane X receptor (PXR) activation by small molecules, qHTS assay (AID 1346985); note: nearly all actives have a fitted effect of over 40% in size; note: potency is the fitted concentration of half-maximal effect
In short: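 DPX-2 cells (HepG2 co-transfected with a PXR response element and a CYP3A4-promoter luciferase construct) were seeded at 2,000 per well, rested 5 hr at 37C, then exposed to DMSO-dissolved compounds for 24 hr. Activation was read as luciferase luminescence.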

[11] = target: Cytochrome P450 1A2 (Homo sapiens) (UniProt P05177); assay: Cytochrome P450 Family 1 Subfamily A Member 2 (CYP1A2) small molecule antagonists: luciferase reporter qHTS assay (AID 1671199); note: nearly all actives have a fitted effect of over 50% in size; note: potency is the fitted concentration of half-maximal effect
Cytochrome P450 1A2 (Homo sapiens), sequence (P05177 whole entry, looked up): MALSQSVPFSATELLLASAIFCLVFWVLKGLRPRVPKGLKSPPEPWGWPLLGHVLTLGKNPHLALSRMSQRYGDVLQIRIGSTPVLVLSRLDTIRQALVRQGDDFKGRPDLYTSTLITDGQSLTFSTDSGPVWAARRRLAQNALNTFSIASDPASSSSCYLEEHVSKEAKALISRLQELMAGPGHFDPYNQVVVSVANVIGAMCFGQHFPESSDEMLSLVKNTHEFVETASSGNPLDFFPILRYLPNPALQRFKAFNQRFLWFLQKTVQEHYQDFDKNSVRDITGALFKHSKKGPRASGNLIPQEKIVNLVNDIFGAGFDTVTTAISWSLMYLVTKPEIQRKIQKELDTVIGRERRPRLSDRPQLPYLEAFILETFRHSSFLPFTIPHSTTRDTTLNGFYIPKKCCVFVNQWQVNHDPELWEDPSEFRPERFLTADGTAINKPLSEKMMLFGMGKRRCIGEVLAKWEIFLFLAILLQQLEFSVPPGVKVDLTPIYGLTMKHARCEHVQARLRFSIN
In short: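 Luminescence readout (relative luminescence units) after luciferin detection reagent, 20 min RT. Preceded by 1 h room-temperature CYP1A2 reaction with NADPH regeneration solution following 10 min compound preincubation with enzyme and proluciferin substrate. Furafylline positive control.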

[12] = Caspase-3/7 induction in CHO-K1 cells by small molecules, qHTS assay (AID 1346980); note: nearly all actives have a fitted effect of over 15% in size
In short: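 Wild-type CHO-K1 cells exposed to compounds for 17hr at 37 C, 5% CO2. Caspase-3/7 activity then measured by Caspase-Glo 3/7 luminescence after 30min at room temperature.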

[13] = target: Cytochrome P450 3A4 (Homo sapiens) (UniProt P08684); assay: Cytochrome P450 Family 3 Subfamily A Member 4 (CYP3A4) small molecule antagonists: luciferase reporter qHTS assay (AID 1671201); note: nearly all actives have a fitted effect of over 50% in size; note: potency is the fitted concentration of half-maximal effect
Cytochrome P450 3A4 (Homo sapiens), sequence (P08684 whole entry, looked up): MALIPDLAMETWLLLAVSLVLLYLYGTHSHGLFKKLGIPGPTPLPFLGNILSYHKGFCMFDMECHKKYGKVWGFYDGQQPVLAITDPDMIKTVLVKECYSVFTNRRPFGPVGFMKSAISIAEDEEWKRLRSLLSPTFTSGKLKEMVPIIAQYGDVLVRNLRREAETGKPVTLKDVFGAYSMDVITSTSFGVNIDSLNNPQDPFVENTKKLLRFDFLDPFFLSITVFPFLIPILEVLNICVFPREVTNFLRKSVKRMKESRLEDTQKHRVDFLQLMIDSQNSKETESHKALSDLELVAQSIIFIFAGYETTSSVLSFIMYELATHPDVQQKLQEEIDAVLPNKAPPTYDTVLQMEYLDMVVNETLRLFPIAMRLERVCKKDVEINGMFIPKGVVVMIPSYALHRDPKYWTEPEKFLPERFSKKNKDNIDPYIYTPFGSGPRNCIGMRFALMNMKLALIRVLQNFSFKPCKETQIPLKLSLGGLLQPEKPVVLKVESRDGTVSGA
In short: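 CYP3A4 activity was followed with a P450-Glo proluciferin substrate. Test compounds in DMSO were preincubated 10 min; NADPH regeneration then ran 1 h, and light output was read 20 min after detection reagent.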

Measured: Potency

Cc1nc2ccccc2s1
active: [6] 80.2 µM
inactive: [1] | [2] | [3] | [4] | [5] | [7] | [8]

Cc1oncc1C(=O)Nc1ccc(C(F)(F)F)cc1
active: [4] 12.2 µM and 1.5 µM | [10] 0.708 µM | [5] 31.7 µM | [6] 8.94 µM and 8.71 µM | [7] 25.2 µM and 15.5 µM | [11] 1.59 µM and 911 nM
inactive: [1] | [2] | [3] | [9] | [8]

CC1=C(C=O)C(C)(C)CCC1
active: [4] 27.3 µM
inactive: [1] | [2] | [12] | [5] | [11] | [8]

CC[C@H](NC(=O)c1cc(F)ccc1NS(=O)(=O)c1cccc2cccnc12)c1ccccc1
inactive: [1] | [12] | [11] | [8]
active: [2] 46 µM | [4] 0.46 µM | [7] 9.49 µM | [13] 1.5 µM

CCCCC1C(=O)N(c2ccccc2)N(c2ccc(O)cc2)C1=O (configuration not stated)
inactive: [1] | [9] | [10] | [11] | [8]
active: [2] 3.76 µM | [3] 29.8 µM | [4] 11.9 µM | [6] 17.4 µM | [7] 9.77 µM

CCOC(=O)c1ccccc1C
not listed: [7] | [9] | [10] | [11] | [12]
inactive: all other assays above

COCCOC
inactive: [1] | [8]
active: [2] 14.6 µM | [3] 13 µM

CN1C(=O)CC(C)(c2ccccc2)C1=O (configuration not stated)
not listed: [5] | [9] | [10] | [12]
inactive: all other assays above

Cc1cc(C(=C2C=CC(=Nc3ccc(S(=O)(=O)O)cc3S(=O)(=O)O)C=C2)c2ccc(Nc3ccc(S(=O)(=O)O)cc3)cc2)ccc1N
inactive: [1] | [2] | [12] | [4] | [11] | [8] | [13]

CC(=O)[C@H]1CC[C@H]2[C@@H]3C=CC4=CC(=O)CC[C@@]4(C)[C@@H]3CC[C@]12C
active: [4] 26.6 µM | [6] 2.75 µM | [7] 38.9 µM
not listed: [2]
inactive: all other assays above

CO/N=C1\CN(c2nc3c(cc2F)c(=O)c(C(=O)O)cn3C2CC2)CC1CN (configuration not stated)
not listed: [2] | [8]
inactive: all other assays above

CN1CCCN=C1/C=C/c1cccs1
inactive: [1] | [2] | [3] | [8]

O=C(NCCCN1CCOCC1)c1ccc(Cl)cc1
not listed: [2] | [5]
inactive: all other assays above

C[C@]12CCC(=O)C=C1C=C[C@@H]1[C@@H]2CC[C@@]2(C)[C@H]1CC[C@@]21CCC(=O)O1
active: [6] 1.1 µM
not listed: [2] | [7]
inactive: all other assays above

CC(C)=CC=O
not listed: [5] | [9] | [10] | [11] | [12]
inactive: all other assays above

c1cc[c]([Bi]([c]2ccccc2)[c]2ccccc2)cc1
active: [2] 61.1 µM | [4] 15.4 µM | [6] 0.283 µM | [7] 1 µM | [13] 2.24 µM
inactive: [1] | [3] | [11]

CCOC(=O)/C=C/C(=O)O
not listed: [5] | [9] | [10] | [12]
inactive: all other assays above

Cc1cc(OI)c(C(C)C)cc1-c1cc(C(C)C)c(OI)cc1C
active: [4] 29.8 µM | [10] 15.8 µM | [6] 8.71 µM | [7] 17.4 µM
not listed: [2] | [9] | [11]
inactive: all other assays above

CC(=O)CC(c1ccc([N+](=O)[O-])cc1)c1c(O)c2ccccc2oc1=O (configuration not stated)
active: [5] 38.9 µM | [6] 8.71 µM | [7] 2.45 µM
not listed: [2]
inactive: all other assays above

CCCOC(=O)c1ccc(C(=O)OCCC)nc1
active: [6] 4.48 µM | [7] 7.1 µM | [11] 11.2 µM
not listed: [9] | [10] | [12]
inactive: all other assays above

CC(C)(C)C(=O)C(Oc1ccc(Cl)cc1)n1ccnc1 (configuration not stated)
active: [4] 23.7 µM | [10] 15.8 µM | [6] 1.38 µM | [7] 2.75 µM | [11] 17.4 µM
inactive: [1] | [12] | [3] | [8]
